Experimental data taken from PubChem BioAssay (NCATS).
“And” between values parts separate entries of the source, which are not always exact repeats. Equal values may be shown once. Inconclusive results are not listed. The source holds several records for some structures; these can differ, active in one and inactive in another. The source made the active and inactive calls. Calls come from the whole dose curve; as a rule, active = well fitted inhibition curve with a large enough effect; inconclusive = small, poorly fitted or top-dose-only effect; inactive = flat fitted curve, though single readings scatter.

Assays:
[1] = tested on: PC49; assay: qHTS profiling for inhibitors of Plasmodium falciparum proliferation (AID 504749);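 note: 0% = DMSO vehicle and full inhibition = artemisinin control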; settings: P. falciparum in erythrocytes, SYBR Green DNA, 72 h; series mostly up to 28.7 µM
Method in brief: (§1)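 Infected RBCs, 0.3% parasitemia/2.5% Hct final; cpd 72 h, 37 C, 5% CO2; lysis buffer with saponin/triton/SYBR Green I, o/n RT dark; FI 485/535; norm. to artemisinin (0.29 uM) and DMSO.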

[2] = tested on: SC27B; assay: as above; settings: P. falciparum in erythrocytes, SYBR Green DNA, 72 h; series mostly up to 28.7 µM
Method in brief: as §1

[3] = tested on: TAB109; assay: as above; settings: P. falciparum in erythrocytes, SYBR Green DNA, 72 h; series mostly up to 28.7 µM
Method in brief: as §1

[4] = tested on: TAB113; assay: as above; settings: P. falciparum in erythrocytes, SYBR Green DNA, 72 h; series mostly up to 28.7 µM
Method in brief: as §1

[5] = tested on: TAB165; assay: as above; settings: P. falciparum in erythrocytes, SYBR Green DNA, 72 h; series mostly up to 28.7 µM
Method in brief: as §1

[6] = tested on: W2; assay: as above; settings: P. falciparum in erythrocytes, SYBR Green DNA, 72 h; series mostly up to 28.7 µM
Method in brief: as §1

[7] = tested on: CRL-7250; assay: Cytotoxic Profiling of Annotated Libraries Using Quantitative High-Throughput Screening (AID 1296008); settings: Five cell lines viability, CellTiter-Glo ATP luminescence, 48-72 h; max response: stronger effect = lower value; for max response: % is set by controls: 0 for no effect and ±100 for the full control effect
Method in brief: (§2)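 Cytotoxicity was measured as CellTiter-Glo ATP luminescence, read after 10 min at room temperature. Compound treatment of the cells lasted 48 or 72 hr at 37 degrees Celsius in a qHTS format.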

[8] = tested on: HEK293; assay: as above; settings: Five cell lines viability, CellTiter-Glo ATP luminescence, 48-72 h; max response: stronger effect = lower value
Method in brief: as §2

[9] = tested on: HaCat; assay: as above; settings: Five cell lines viability, CellTiter-Glo ATP luminescence, 48-72 h; max response: stronger effect = lower value
Method in brief: as §2

[10] = tested on: KB-3-1; assay: as above; settings: Five cell lines viability, CellTiter-Glo ATP luminescence, 48-72 h; max response: stronger effect = lower value
Method in brief: as §2

[11] = tested on: NIH3T3; assay: as above; settings: Five cell lines viability, CellTiter-Glo ATP luminescence, 48-72 h; max response: stronger effect = lower value
Method in brief: as §2

[12] = tested on: MCC-13; assay: qHTS assay to identify novel small-molecules to repurpose for Merkel cell carcinoma treatment (AID 1296009); settings: MCC and control cell lines, CellTiter-Glo viability, 72 h; series mostly up to 46 µM; note: potency is the fitted concentration of half-maximal effect
Method in brief: (§3)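 72 hr, 37 degree celsius; NPC 8-pt / MIPE 11-pt dose response; compound pinned in DMSO; CellTiter-Glo, 10 min RT, luminescence; normalized to no-cell and DMSO controls.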

[13] = tested on: MCC-26; assay: as above; settings: MCC and control cell lines, CellTiter-Glo viability, 72 h; series mostly up to 46 µM
Method in brief: as §3

[14] = tested on: MKL-1; assay: as above; settings: MCC and control cell lines, CellTiter-Glo viability, 72 h; series mostly up to 46 µM
Method in brief: as §3

[15] = tested on: MKL-2; assay: as above; settings: MCC and control cell lines, CellTiter-Glo viability, 72 h; series mostly up to 46 µM
Method in brief: as §3

[16] = tested on: NIH3T3; assay: as above; settings: MCC and control cell lines, CellTiter-Glo viability, 72 h
Method in brief: as §3

[17] = tested on: UISO; assay: as above; settings: MCC and control cell lines, CellTiter-Glo viability, 72 h; series mostly up to 46 µM
Method in brief: as §3

[18] = tested on: WaGa; assay: as above; settings: MCC and control cell lines, CellTiter-Glo viability, 72 h; series mostly up to 46 µM
Method in brief: as §3

[19] = tested on: HACAT; assay: as above; settings: MCC and control cell lines, CellTiter-Glo viability, 72 h
Method in brief: as §3

[20] = tested on: HEK293T; assay: as above; settings: MCC and control cell lines, CellTiter-Glo viability, 72 h
Method in brief: as §3

[21] = at 44.8 µM (top of the series) unless noted
Note: nearly all actives have a fitted effect of over 60% in size.

NCCCC(O)(P(=O)(O)O)P(=O)(O)O
inactive: Potency [1] | Potency [2] | Potency [3] | Potency [4] | Potency [5] | Potency [6] | outcome [7] | max response [8] -8.5% and -22.9% | max response [9] -6.79% | max response [10] 17.7% and -6.17% | max response [11] 0.802% | outcome [11] | Potency [12] | Potency [13] | Potency [14] | Potency [15] | outcome [16, 21] | Potency [17] | Potency [18]

CC(C)(C)NC(=O)[C@H]1CC[C@H]2[C@@H]3CC[C@H]4NC(=O)C=C[C@]4(C)[C@H]3CC[C@]12C
inactive: max response [7] -15.1% and -1.46% | max response [8] -5.16% | max response [9] -13.8% and -8.14% | max response [10] 9.49% and 2.45% | max response [11] 2.59% | outcome [11] | Potency [12] | Potency [13] | Potency [14] | Potency [15] | outcome [16, 21] | Potency [17] | Potency [18]

N[C@@H](C(=O)N[C@@H]1C(=O)N2C(C(=O)O)=C(Cl)CS[C@H]12)c1ccccc1
inactive: Potency [1] | Potency [2] | Potency [3] | Potency [4] | Potency [5] | Potency [6] | max response [7] 3.96% and -9.13% | outcome [8] | outcome [9] | max response [10] 16.8% and 8.23% | outcome [11] | outcome ([19]; at 9.27 µM (top of the series)) | outcome ([19]; at 44.8 µM (top of the series)) | outcome ([20]; at 9.27 µM (top of the series)) | outcome ([20]; at 44.8 µM (top of the series)) | Potency [12] | Potency [13] | Potency [14] | Potency [15] | outcome ([16]; at 9.27 µM (top of the series)) | outcome ([16]; at 44.8 µM (top of the series)) | Potency [17] | Potency [18]

CNNCc1ccc(C(=O)NC(C)C)cc1
inactive: Potency [1] | Potency [2] | Potency [3] | Potency [4] | Potency [5] | outcome [7] | max response [9] -9.48% | outcome [9] | max response [10] -11.6% | outcome [10] | max response [11] -4.42% | outcome [11] | outcome [19, 21] | outcome [20, 21] | Potency [12] | Potency [14] | Potency [15] | outcome [16, 21] | Potency [17] | Potency [18]

NC(=O)N1c2ccccc2CC(=O)c2ccccc21
6.68 µM (active) and inactive: Potency [15]
inactive: Potency [1] | Potency [2] | Potency [3] | Potency [4] | Potency [5] | Potency [6] | max response [7] 1.16% and -4.89% | outcome [8] | outcome [9] | max response [10] -10.3% and 3.64% | outcome [11] | outcome [19, 21] | outcome [20, 21] | Potency [12] | Potency [14] | outcome [16, 21] | Potency [17] | Potency [18]

COc1cccc(N(C)C(=S)Oc2ccc3c(c2)CCCC3)n1
inactive: Potency [1] | Potency [2] | Potency [3] | outcome [7] | max response [8] -19.3% | outcome [9] | max response [10] -2.71% and 6.85% | max response [11] 2.09% | outcome [19, 21] | Potency [12] | Potency [14] | Potency [15] | Potency [17] | Potency [18]

CC(C)C1CCC(C(=O)N[C@H](Cc2ccccc2)C(=O)O)CC1 (stereo partly specified)
inactive: max response [7] -2.02% and -1.93% | max response [8] -0.795% and -11.5% | max response [9] -8.21% and -7.47% | max response [10] 4.69% and 4.96% | max response [11] 0.816% and -0.595% | Potency [12] | Potency [13] | Potency [14] | Potency [15] | Potency [17] | Potency [18]

CC(C)NCC(O)c1ccc(NS(C)(=O)=O)cc1 (stereo unspecified)
inactive: Potency [1] | Potency [2] | Potency [3] | Potency [4] | Potency [5] | Potency [6] | outcome [7] | max response [8] 0.785% | outcome [9] | max response [10] 2.03% and 6.79% | max response [11] 4.22% | outcome [19, 21] | Potency [12] | Potency [13] | Potency [14] | Potency [15] | Potency [17] | Potency [18]

CC1=C(C(=O)O)N2C(=O)[C@@H](NC(=O)C(N)c3ccccc3)[C@H]2SC1 (stereo partly specified)
inactive: max response [7] -9.32% | max response [8] -2.36% | max response [9] 3% | outcome [10] | outcome [11] | Potency [12] | Potency [14] | Potency [15] | outcome [16, 21] | Potency [17] | Potency [18]

Cc1noc(NS(=O)(=O)c2ccc(N)cc2)c1C
inactive: Potency [1] | Potency [2] | Potency [3] | Potency [4] | Potency [5] | max response [7] 4.08% and -1.95% | max response [9] 1.98% | outcome [9] | max response [10] -4.11% and 1.03% | outcome [10] | max response [11] -2.78% and -1.88% | outcome [19, 21] | outcome [20, 21] | Potency [12] | Potency [14] | Potency [15] | Potency [17] | Potency [18]
